Source: paper PMC3218832

Key:
Assay in all cases: protein binding microarray; high values mean tight binding
Conditions in all cases: dsDNA, one strand shown
[1] = biological target: RELARELA (p65 homodimer) (Homo sapiens, UniProt Q04206 1-307)
[2] = biological target: p50p50 homodimer (Homo sapiens, UniProt P19838 7-356)
[3] = biological target: T1, p52p52 homodimer (Homo sapiens, UniProt Q00653 4-332)
T1 sequence: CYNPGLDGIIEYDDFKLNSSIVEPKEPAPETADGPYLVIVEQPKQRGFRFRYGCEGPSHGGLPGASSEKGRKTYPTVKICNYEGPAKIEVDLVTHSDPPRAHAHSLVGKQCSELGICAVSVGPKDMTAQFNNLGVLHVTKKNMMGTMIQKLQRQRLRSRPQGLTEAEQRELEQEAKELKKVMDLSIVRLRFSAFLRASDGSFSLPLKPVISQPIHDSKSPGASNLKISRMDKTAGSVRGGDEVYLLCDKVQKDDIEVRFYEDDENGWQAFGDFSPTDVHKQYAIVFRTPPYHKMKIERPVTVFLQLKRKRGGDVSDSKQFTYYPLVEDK

[4] = biological target: RELA (p65) subunit of heterodimer;p50 subunit (Homo sapiens;Homo sapiens, UniProt Q04206;P19838 1-307;7-356)
Sequence of RELA (p65) subunit of heterodimer;p50 subunit (Q04206 1-307, chain 1 of 2): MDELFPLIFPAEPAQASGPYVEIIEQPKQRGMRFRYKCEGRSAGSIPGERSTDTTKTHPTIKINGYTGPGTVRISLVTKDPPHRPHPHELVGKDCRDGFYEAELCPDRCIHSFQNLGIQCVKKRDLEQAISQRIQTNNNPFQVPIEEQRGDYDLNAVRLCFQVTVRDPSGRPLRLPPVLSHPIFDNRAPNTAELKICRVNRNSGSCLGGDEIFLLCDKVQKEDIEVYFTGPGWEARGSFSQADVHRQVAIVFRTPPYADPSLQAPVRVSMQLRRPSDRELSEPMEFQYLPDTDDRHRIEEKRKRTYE
Sequence of RELA (p65) subunit of heterodimer;p50 subunit (P19838 7-356, chain 2 of 2): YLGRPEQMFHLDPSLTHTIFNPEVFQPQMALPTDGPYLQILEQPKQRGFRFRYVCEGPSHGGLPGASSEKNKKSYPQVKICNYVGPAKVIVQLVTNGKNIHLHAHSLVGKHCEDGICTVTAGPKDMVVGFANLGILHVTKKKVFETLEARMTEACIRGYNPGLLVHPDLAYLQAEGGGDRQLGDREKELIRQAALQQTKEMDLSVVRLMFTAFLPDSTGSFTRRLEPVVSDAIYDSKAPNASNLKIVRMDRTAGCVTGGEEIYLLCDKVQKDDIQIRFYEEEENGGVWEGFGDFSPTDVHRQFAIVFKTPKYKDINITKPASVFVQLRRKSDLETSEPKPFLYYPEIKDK

[5] = biological target: RELA (p65) subunit of heterodimer;p52 subunit (Homo sapiens;Homo sapiens, UniProt Q04206;Q00653 1-307;4-332)
[6] = biological target: RELB subunit;p50 subunit (Homo sapiens;Homo sapiens, UniProt Q01201;P19838 120-401;7-356)
[7] = biological target: T2, RELB subunit;p52 subunit (Homo sapiens;Homo sapiens, UniProt Q01201;Q00653 120-401;4-332)
T2 sequence 1: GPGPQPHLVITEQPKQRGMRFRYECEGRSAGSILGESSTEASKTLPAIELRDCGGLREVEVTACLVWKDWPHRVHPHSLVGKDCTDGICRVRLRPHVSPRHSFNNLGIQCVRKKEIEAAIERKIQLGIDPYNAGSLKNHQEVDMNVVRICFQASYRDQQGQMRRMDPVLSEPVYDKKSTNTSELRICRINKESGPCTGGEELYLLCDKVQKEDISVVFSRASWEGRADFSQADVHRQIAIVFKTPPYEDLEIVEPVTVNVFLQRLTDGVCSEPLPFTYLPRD
T2 sequence 2: T1 sequence

[8] = biological target: C-Rel subunit;p50 subunit (Homo sapiens;Homo sapiens, UniProt Q04864;P19838 1-285;7-356)
[9] = biological target: T3, C-Rel subunit;p52 subunit (Homo sapiens;Homo sapiens, UniProt Q04864;Q00653 1-285;4-332)
T3 sequence 1: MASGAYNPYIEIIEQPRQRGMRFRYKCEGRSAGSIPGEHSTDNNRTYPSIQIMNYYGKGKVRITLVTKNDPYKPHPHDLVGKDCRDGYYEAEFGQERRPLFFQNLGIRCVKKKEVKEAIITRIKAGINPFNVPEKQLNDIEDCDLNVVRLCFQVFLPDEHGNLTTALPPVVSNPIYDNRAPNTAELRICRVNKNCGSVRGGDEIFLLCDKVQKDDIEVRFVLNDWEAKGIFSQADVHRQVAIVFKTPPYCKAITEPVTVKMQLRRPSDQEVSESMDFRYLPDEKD
T3 sequence 2: T1 sequence

Sequence of p50p50 homodimer (P19838 7-356): as the sequence (P19838 7-356, chain 2 of 2) above
Sequence of RELARELA (p65 homodimer) (Q04206 1-307): as the sequence (Q04206 1-307, chain 1 of 2) above

Sequence	binding signal [1] [z-score]	binding signal [2] [z-score]	binding signal [3] [z-score]	binding signal [4] [z-score]	binding signal [5] [z-score]	binding signal [6] [z-score]	binding signal [7] [z-score]	binding signal [8] [z-score]	binding signal [9] [z-score]
GGAATGCCCCC	2.8	1.02	1.8	2.08	2.18	1.13	1.75	1.61	2.48
AGGAGCGCCCC	-0.227	-0.229	0.018	0.186	0.348	-0.0805	0.162	0.0948	0.277
GAAAAATTCCT	1.78	-0.0646	-0.212	0.245	0.117	-0.659	-0.236	0.538	0.319
AAAGACTCCCT	-0.338	0.719	0.0106	0.327	0.161	0.395	0.156	-0.0953	0.0126
AGGGAGTTCCT	0.744	0.856	1.12	0.667	0.798	0.721	0.659	0.315	0.64
CGGGTCCTCCC	-0.107	-0.467	-0.154	-0.451	-0.038	-0.526	-0.335	-0.324	0.0736
CGAGTCTTCCC	0.331	-0.565	-0.302	-0.0997	-0.304	-0.386	-0.409	0.0328	-0.153
AAATACGTCCC	0.519	0.264	0.547	0.144	0.183	0.285	0.334	0.368	-0.029
GAAATTGCCCT	0.612	-0.312	-0.333	0.0283	-0.203	-0.547	-0.476	0.175	-0.0915
GGAGTCGTCCT	-0.136	-1.28	-0.582	-0.993	-0.875	-1.03	-0.714	-1.4	-0.812
GAATACATCCT	-0.313	-0.946	-0.677	-0.816	-0.805	-0.977	-0.824	-1.36	-0.87
AGAGAACTCCT	-0.542	-1.29	-0.694	-0.888	-1.06	-1.05	-0.943	-1.01	-0.762
GGGTTGACCCT	-0.0795	-0.785	-0.387	-0.407	-0.336	-0.554	-0.73	-0.769	-0.115
CAAAGAACCCT	-0.87	-0.409	-0.354	-0.631	-0.614	-0.682	-0.58	-0.78	-0.544
AAGATCTCCCT	0.0704	1.15	0.499	0.913	0.528	1.16	1.02	0.475	0.202
